JMJD2A Tudor inh: qHTS Assay for Inhibitors of JMJD2A-Tudor Domain. Lysine-specific demethylase 4A (Homo sapiens), O75164. AlphaScreen JMJD2A-Tudor / H3K4me3 peptide binding. Potency, µM (top dose mostly 114 µM), for inactives: top-dose activity change, negative = inhibition, actives largely listed as inhibitors. 390,000 compounds, 4.4% hits; further: potency means the concentration at half of the fitted maximal effect; on the % scale 0 is the no-effect control and ±100 the full control effect; nearly all actives have a fitted effect of over 50% in size
BAZ2B block: qHTS Assay for Inhibitors of BAZ2B; Bromodomain adjacent to zinc finger domain protein 2B (Homo sapiens), Q9UIF8; Potency, µM (series often up to 114 µM), for the others: at the highest dose activity change, negative = inhibition, actives largely listed as inhibitors; AlphaScreen BAZ2B-H3K14Ac peptide displacement; 360,000 compounds, 4.4% hits; further: potency means the concentration at half of the fitted maximal effect; on the % scale 0 is the no-effect control and ±100 the full control effect; nearly all actives have a fitted effect of over 60% in size
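Compounds, titrated to a top concentration of 110 uM, were incubated 30 min at room temperature with preformed BAZ2B/acetyl-K14 H3 peptide complex (50 nM each). Proximity signal was measured by AlphaScreen after 20 min with beads.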
CtBP-E1A blk: qHTS Assay for Inhibitors of the CtBP/E1A Interaction | CtBP / adenovirus E1A interaction (AlphaScreen) | AlphaScreen GST-E1A/His-CtBP binding, 1536-well; active compounds read low | activity change, % (no concentration beside the values) | 340,000 compounds, 0.49% hits; in the data active means activity change below about -65%; inconclusive means mostly about -30% to -63%; further: on the % scale 0 is the no-effect control and ±100 the full control effect
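In 5 uL wells, 23 nL compound meets equimolar GST-E1A and His-CtBP (5X stock 125 nM each) for 2 h, 37 °C. Beads (5X, 50 ug/mL) then 1 h, 37 °C, dark.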
Six1-Eya2 blk: qHTS Assay for Inhibitors of the Six1/Eya2 Interaction. Homeobox protein SIX1 (Homo sapiens) + Protein phosphatase EYA2 (Homo sapiens), …. 360,000 compounds, 0.56% hits. activity change, % (no concentration beside the values). AID 651725, 2012. AlphaScreen GST-Six1/His-Eya2 binding, biochemical; active compounds read low; in the data active means activity change below about -65%; inconclusive means mostly about -30% to -63%; further: on the % scale 0 is the no-effect control and ±100 the full control effect
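GST-Six1 + His-Eya2 (5X stock: 250/500 nM); Tris pH 8.0, 300 mM NaCl, 0.05% BSA, 0.02% Tween 20; GSH donor/Ni acceptor beads; 1 h 37 °C dark; AlphaScreen readout.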
G9a inh: qHTS Assay for Inhibitors of Histone Lysine Methyltransferase G9a | Histone-lysine N-methyltransferase EHMT2 (Homo sapiens), Q96KQ7 | G9a H3K9 monomethylation, AlphaScreen, 2 h | Potency, µM (titrated, usually from 102 µM), inactives show at the highest dose activity, negative = inhibition, actives largely listed as inhibitors | 350,000 compounds, 8.8% hits | AID 504332, 2011; further: potency means the concentration at half of the fitted maximal effect; on the % scale 0 is the no-effect control and ±100 the full control effect; nearly all actives have a fitted effect of over 75% in size
Target sequence (Q96KQ7 913-1193 limits assumed): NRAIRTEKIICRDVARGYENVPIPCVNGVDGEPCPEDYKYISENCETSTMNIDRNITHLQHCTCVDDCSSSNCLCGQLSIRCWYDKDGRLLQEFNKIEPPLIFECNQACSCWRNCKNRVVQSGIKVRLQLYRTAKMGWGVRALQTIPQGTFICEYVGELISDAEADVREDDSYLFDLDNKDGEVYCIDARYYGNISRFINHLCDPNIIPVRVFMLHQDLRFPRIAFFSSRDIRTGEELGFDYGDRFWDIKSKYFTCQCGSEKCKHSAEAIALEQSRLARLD
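Readings reflect AlphaScreen signal from monomethyl-H3K9 antibody detection. HMT at 20 nM; substrate b-H3K9 500 nM; cofactor SAM 20 uM; 2 h RT reaction; compounds tested as titrations in qHTS with 15 min preincubation.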
HP1b chromo inh: HTS for Inhibitors of HP1-beta Chromodomain Interactions with Methylated Histone Tails | Chromobox protein homolog 1 (Homo sapiens), P83916 | AlphaScreen HP1-beta / biotin-H3K9me3 peptide binding | Potency, µM (doses to about 114 µM), for inactives: at the highest dose activity change, negative = inhibition, actives largely listed as inhibitors | 390,000 compounds, 0.56% hits; further: potency means the concentration at half of the fitted maximal effect; nearly all actives have a fitted effect of over 70% in size
Target sequence (P83916 whole entry, looked up): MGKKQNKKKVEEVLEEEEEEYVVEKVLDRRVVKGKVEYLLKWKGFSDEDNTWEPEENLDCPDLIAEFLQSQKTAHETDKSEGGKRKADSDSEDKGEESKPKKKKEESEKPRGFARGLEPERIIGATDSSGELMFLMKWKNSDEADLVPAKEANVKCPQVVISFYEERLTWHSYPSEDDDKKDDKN
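Compound inhibition of the preformed complex between 50 nM HP1-beta and 50 nM biotinylated H3K9me3 peptide was read by AlphaScreen. Buffer was PBS pH 7.4 with 0.01% Tween-20. Incubations ran 30 min at room temperature, with 10 ug/mL donor/acceptor beads.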
Active calls of the source: *; ? = inconclusive; / = no result shown; [ ] = remark or other dose. An excerpt weighted towards active compounds, which were near 10% of everything screened. Unless noted, the call rests on the fitted dose curve; in most records, active means well fitted inhibition curve with a large enough effect; inconclusive means small, poorly fitted or top-dose-only effect; inactive means no such curve, though single readings can be large or run the other way.

SMILES	JMJD2A Tudor inh	BAZ2B block	CtBP-E1A blk	Six1-Eya2 blk	G9a inh	HP1b chromo inh
Cc1ccc([N+](=O)[O-])cc1N=C(c1cccc([N+](=O)[O-])c1)N1CCOCC1	-16.8%[11.4 µM]	-9.3%	-11.5	-11.9	3.9%[0.0925 µM]	-11.1%
CCC(=O)Nc1nc2nc(-c3ccccc3)cc(=O)n2[nH]1	?	-29.1%	-5.6	-10.1	44.7µM*	-9.6%
CCc1cccc(CC)c1NC(=S)NCCc1c(C)[nH]c2ccccc12	44.7µM*	31.6µM*	-22.7	-22.2	44.7µM*	-16.4%
COc1ccc(C(C)(NC(C)=O)c2nc(-c3cccc4cccnc34)cs2)cc1 (stereo not drawn)	/	/	-0.1	-7.3	/	/
COC(=O)c1cccc(Cn2c(Cl)c(/C=N/NC(=O)c3ccco3)sc2=O)c1	-17.9%	56.2µM*	-16.7	-12.4	50.1µM*	36.7%
CC(=O)Nc1ccc(NC(=O)C2(c3cccs3)CCOCC2)cc1	44.7µM*	-1.1%	/	/	7.4%[59 µM]	51.1%
Cn1c(SCC(=O)c2ccc3c(c2)Cc2ccccc2-3)nnc1-c1cccc(N)c1	-21.8%	-10.6%	-3.7	-5.9	?	11.1%
O=C(C(=O)N1CCCc2ccccc21)c1c[nH]c2ccccc12	-12.9%	-1.9%	2.8	0.9	-21.9%[0.0925 µM]	0.2%
O=[S+]([O-])(c1ccc2c(c1)OCCO2)N1CCN([S+](=O)([O-])c2c(F)cc(O)cc2F)CC1	-22.6%	/	/	/	/	/
O=C(Cn1c(-c2cccs2)cc2ccccc21)NCCCN1CCN(c2cccc(Cl)c2)CC1	?	25.1µM*	/	/	?	37.3%
CS(=O)(=O)c1cccc(C(=O)N(CCc2ccccc2)Cc2cccs2)c1	0.0%	8.2%	-1.1	-1.7	79.4µM*	25.4%
Cc1cccc2c(=O)cc(CSc3ccccc3NC(=O)c3cccc(Cl)c3)[nH]c12	-10.1%	0.1%	/	/	-3.6%[59 µM]	23.2%[57 µM]
CCN1C2=C(C(=O)CCC2)C(c2ccc(O)cc2)C2=C1CCCC2=O	-1.5%	4.9%	1.5	2.5	20µM*	27.0%
COc1ccc(CC(=O)Nc2c(C(=O)N3CCN(c4ccccc4)CC3)oc3ccccc23)cc1OC	?	-38.6%[57.1 µM]	2.0	1.8	70.8µM*	2.9%
Cc1ccc(C(=O)Nc2nc(C)c(C(=O)N(C)C)s2)o1	-20.8%	-12.0%	1.1	-2.6	-18.3%	20.1%
CC(C)(C)C1CCc2c(sc3nnn(CCOc4ccccc4)c(=O)c23)C1 (stereo not drawn)	-18.2%	-12.9%	/	/	20.3%[59 µM]	58.4%
COc1cccc(CNCCNC(=O)c2ccco2)c1OC	?	50.1µM*	7.0	2.4	11.2µM*	-17.8%
Cc1cc(C)cc(NC(=O)CN(C)S(=O)(=O)c2ccc3c(c2)CCC(=O)N3)c1	-5.4%	-15.9%	/	/	3.4%[59 µM]	29.8%
Cc1ccccc1OCc1nc2ccccc2c(=O)n1/N=C/c1c[nH]c2ccccc12	-17.8%	-0.2%	5.0	-1.9	-5.5%	3.8%
COc1ccc(CCNC(=O)CCCCn2c(=O)c3ccccc3n(Cc3cc(C)ccc3C)c2=O)cc1OC	-18.4%	-1.6%	/	/	4.9%[59 µM]	14.5%
COc1ccc(OC)c(C(=O)NC(CC(N)=O)c2ccc(N3CCC(Cc4ccccc4)CC3)c([N+](=O)[O-])c2)c1 (stereo not drawn)	?	44.7µM*	-7.8	-4.0	/	-19.9%
CCOCCCNS(=O)(=O)c1ccc(NC(=O)c2ccc(OC)c([N+](=O)[O-])c2)cc1	11.2µM*	0.2%	7.0	-2.1	11.3%	-14.8%
Cc1ccc(C(=O)NCC(=O)OC(C)C(=O)Nc2ccc(N(C)C)cc2)cc1C (stereo not drawn)	?	?	-14.8	-18.8	25.1µM*	?
Cc1cc(C)cc(-n2ccnc2SCC(=O)Nc2ccc(C)cc2C)c1	39.8µM*	31.6µM*	/	/	11.2µM*	-10.6%[57 µM]
O=C(COC(=O)c1cccc(S(=O)(=O)Nc2ccc(F)cc2)c1)NCCN1C(=O)CSC1=O	-12.2%	8.6%	3.0	2.5	-5.3%	-14.8%
SMILES	JMJD2A Tudor inh	BAZ2B block	CtBP-E1A blk	Six1-Eya2 blk	G9a inh	HP1b chromo inh
COc1cccc(C(=O)N2c3nc(-c4ccco4)nn3C3(CCCCC3)[C@@H]3CCCC[C@@H]32)c1	-24.2%	?	/	/	17.8µM*	21.8%
C/C(=N\NC(=O)Cc1c(F)cccc1Cl)c1cccnc1	-13.1%	-2.5%	4.3	-0.3	50.1µM*	58.1%
CC(=O)Nc1ccc(-c2ccnc3c2CC(C)(C(=O)NC(C)C)O3)cc1 (stereo not drawn)	/	/	4.2	-0.1	/	/
O=[N+]([O-])CC(c1ccccc1)c1c[nH]c2ccccc12 (stereo not drawn)	-29.1%	/	/	6.0	/	22.8%
CCCC(=O)NC(c1ccco1)c1cc(Cl)c2cccnc2c1O (stereo not drawn)	-24.0%	50.1µM*	-90.0*	-83.2*	18.5%[59 µM]	55.2%
O=C(COC(=O)c1ncc(Cl)c(Cl)c1Cl)Nc1ccc(Cl)cn1	-31.7%	-14.5%	9.9	-14.0	44.7µM*	4.6%
O=C(O)c1cc(N=Cc2c(O)c3ccccc3oc2=O)ccc1O	-22.1%	-19.7%	-1.7	-9.8	50.1µM*	11.8%
CCOc1ccc2[nH]c3nc(SCC(=O)NCC4CCCO4)nnc3c2c1 (stereo not drawn)	-23.5%	-2.5%	-86.1*	-89.9*	10.0%	0.5%
Cc1cc(C(=O)CSc2nnc(N)s2)c(C)n1Cc1ccco1	-5.5%	-38.3%	1.4	7.8	39.8µM*	9.4%
Cn1nnnc1Sc1ncnc2scc(-c3cccc(C#N)c3)c12	-8.2%	/	/	/	/	/
CN(Cc1ccc2nonc2c1)Cc1nc(CC2CC2)no1	-4.1%	-4.2%	11.0	7.6	/	13.8%
CC(=O)Nc1cccc(S(=O)(=O)N2CCN(S(=O)(=O)c3ccc4c(c3)OCCO4)CC2)c1	-22.4%	/	/	/	/	/
O=C(NC(=S)N1CCN(c2ccc(F)cc2)CC1)c1cccs1	-32.4%	?	-1.6	-5.9	50.1µM*	12.7%
CCc1noc(C)c1C(=O)Nc1cc(S(=O)(=O)N2CCOCC2)ccc1OC(C)C	-15.9%	-7.0%	8.0	-2.8	12.6µM*	12.7%
CCOC(=O)C1(Cc2ccccc2C)CCCN(C(=O)c2cc(CC)nn2C)C1 (stereo not drawn)	-10.3%	-14.0%	-6.3	3.7	-0.5%	45.5%
